TEAD-YAP block: TEAD-YAP interaction inhibition, primary screen, TEAD-YAP interaction inhibitor project, luminescence, HEK-TIYL cells; TEAD-Gal4/YAP UAS-luciferase luminescence; inhibition, % at 9.12 µM; 1.4% of 640,000 active; in the data active = inhibition above about 32%;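 also: 0% = median of test compound wells and 100% = reference inhibitor wells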
MITF inh: MITF inhibitors, primary screen, biochemical, AlphaScreen, human | Microphthalmia-associated transcription factor (Homo sapiens), O75030 | inhibition, % at 2.6 µM | 0.91% of 650,000 active | AID 1259374, 2018 | AlphaScreen MITF homodimerization, bead proximity signal; in the data active = inhibition above about 50%;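 also: 0% = vehicle wells with protein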
FBW7 activator: FBW7 E3 ligase activators, primary screen, biochemical, AlphaScreen, human; AlphaScreen FBW7–phospho-cyclin E peptide binding, activator screen; normalized activity (activation), % at 26.1 µM; 0.13% of 650,000 active; in the data active = normalized activity above about 1.9%;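 also: purified mutant Fbw7 with reduced substrate affinity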
Target sequence (Q969H0 whole entry, looked up): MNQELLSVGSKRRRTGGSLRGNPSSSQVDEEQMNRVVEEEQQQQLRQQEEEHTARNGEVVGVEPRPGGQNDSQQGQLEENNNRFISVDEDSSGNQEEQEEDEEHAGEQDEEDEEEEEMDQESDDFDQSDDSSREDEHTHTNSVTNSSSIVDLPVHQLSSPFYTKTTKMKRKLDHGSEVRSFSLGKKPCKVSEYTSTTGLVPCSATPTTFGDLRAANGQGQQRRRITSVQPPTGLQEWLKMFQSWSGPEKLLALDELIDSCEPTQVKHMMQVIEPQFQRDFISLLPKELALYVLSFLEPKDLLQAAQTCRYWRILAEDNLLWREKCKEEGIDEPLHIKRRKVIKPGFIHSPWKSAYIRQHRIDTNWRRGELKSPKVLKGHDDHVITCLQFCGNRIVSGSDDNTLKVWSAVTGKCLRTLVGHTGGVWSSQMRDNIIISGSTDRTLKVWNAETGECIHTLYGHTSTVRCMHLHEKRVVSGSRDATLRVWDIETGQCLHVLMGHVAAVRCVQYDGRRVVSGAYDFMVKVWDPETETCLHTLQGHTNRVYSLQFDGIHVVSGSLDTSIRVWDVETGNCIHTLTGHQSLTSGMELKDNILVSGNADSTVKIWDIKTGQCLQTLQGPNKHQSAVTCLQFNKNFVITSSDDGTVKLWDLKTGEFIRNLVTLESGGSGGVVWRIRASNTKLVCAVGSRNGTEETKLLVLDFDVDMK
GPR151 activ: activators of human GPR151, primary screen, cell-based, PathHunter beta-arrestin, luminescence | G-protein coupled receptor 151 (Homo sapiens), Q8TDV0 | activation, % at 11.2 µM | 1% of 650,000 active | PathHunter beta-arrestin GPR151 cells | AID 1508602, 2020; in the data active = activation above about 4.9%;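 also: 0% = median of compound wells and 100% = cells with positive control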
GPR151 conf act: GPR151 activators, triplicate retest, confirmation, cell-based, PathHunter beta-arrestin, luminescence; shares compounds with GPR151 activ; GPR151 PathHunter beta-arrestin cells, 90 min; % of EA-reagent control over plate median; activation, % at 11.2 µM; 6,700 tested, under 10 active; AID 1508609, 2020;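 active = mean percent activation across replicates above the confirmation screen cutoff of 4.91%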
GPR119 counter: GPR119 activators in beta-arrestin cells, counter-screen for GPR151 activator project, cell-based, PathHunter beta-arrestin, luminescence, triplicate | shares compounds with GPR151 activ | 90 min; 0 = compound-well median, 100 = enzyme-acceptor control | activation, % at 11.2 µM | 0.3% of 6,700 active;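 active = mean percent activation in the counterscreen above 29.09%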;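 also: counterscreen on off-target GPR119 to flag nonselective hits from the GPR151 activator screen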
An asterisk follows results filed as active; . = no result shown; ! = not confirmed by another sample. In the library only some 3.5% were active in any assay of this set; here they are far more common.

SMILES	TEAD-YAP block	MITF inh	FBW7 activator	GPR151 activ	GPR151 conf act	GPR119 counter
O=C(COc1ccccc1-c1ccccc1)NNC(=O)COc1ccccc1[N+](=O)[O-]	-9.3	8.2	-0.1	7.1*	-0.8	1.8
O=C(Cc1cscn1)N1CCC2(CCC(=O)N2Cc2ccccc2)CC1	6.3	-11.1	-0.1	2.5	.	.
COc1ccc(NC(=O)CN2CCC(c3nc4ccc(C)cc4[nH]3)CC2)c(OC)c1	2.7	23.2	0.3	-0.3	.	.
COc1ccc(CNc2ncc(-c3ccc4c(c3)OCO4)n3ccnc23)cc1	16.1	-6.1	-0.1	0.4	.	.
O=C1N=C(N2CCCC2C(=O)O)S/C1=C\c1ccco1 (stereo not drawn)	6.7	3.8	-0.3	11.1*	-1.6	-5.0
COc1ccc(C2CC(c3cccs3)=NN2c2nc(-c3ccc(-c4ccccc4)cc3)cs2)cc1OC (stereo not drawn)	-29.8	-6.6	-0.1	-5.5	.	.
CC(C)(C)NC(=O)COc1ccccc1[N+](=O)[O-]	2.6	-2.0	-0.1	1.0	.	.
CCc1ccc(NC(=O)C2CCN(S(=O)(=O)c3ccc4c(c3)OCC(=O)N4)CC2)cc1	9.0	0.5	-0.1	0.5	.	.
CCOC(=O)C1=C(CC)NC2=C(C(=O)CCC2)C1c1ccc(O)cc1 (stereo not drawn)	7.0	-4.2	0.3	0.4	.	.
CCCCOc1ccc(C(=O)Nc2nnc(COc3cc(C)ccc3C(C)C)s2)cc1	10.9	4.2	-0.1	0.9	.	.
O=c1oc2cc(O)ccc2cc1-c1nnc(Nc2ccc(F)cc2)s1	-9.9	-2.8	0.0	1.0	.	.
CCOC(=O)C1=Nc2ccccc2/C1=C/c1nc(-c2ccccc2)oc1O	3.4	-6.7	0.0	1.6	.	.
COc1ccc(Cn2c(O)c(C=Nc3ccc(OC)cc3OC)c3ccccc3c2=O)cc1	3.7	-7.5	-0.1	7.0*	1.6	-4.8
COc1cccc(-c2ccc(N3CCN(C)CC3)nc2)c1	13.7	-12.5	-0.2	-3.8	.	.
CN1CC2([N+](=O)[O-])C=C(Oc3ccc(F)cc3)CC([N+](=O)[O-])(C1)C2 (stereo not drawn)	2.3	13.1	0.1	0.9	.	.
CCCn1c(C)cc(=O)c2cc([N+](=O)[O-])ccc21	0.7	15.3	-0.1	11.4*	-0.1	-5.8
COc1cccc(/C=N\NC(=O)CNc2ccc(C)cc2)c1O	-2.6	-23.6	-0.1	-0.3	.	.
O=C(Nc1cc(Br)ccc1O)C1CC(c2ccccc2F)=NO1 (stereo not drawn)	-10.3	-6.9	0.1	0.1	.	.
CC(C)=N/N=C1/NC(=O)C(CC(=O)Nc2cc(C)ccc2C)S1 (stereo not drawn)	-10.2	4.8	0.1	-0.9	.	.
Cc1ccc(C(=O)N/N=C/c2ccc3c(c2)OCO3)cc1	11.2	10.0	0.1	1.6	.	.
CC1C(=O)N(Cc2ccc(Cl)cc2Cl)C(=O)CS1=O (stereo not drawn)	1.6	-2.8	0.1	6.6*	0.1	-2.5
CC1(C)Cc2cccc(OCC(=O)NC3=NCCS3)c2O1	-3.6	-0.6	-0.1	5.9*	2.1	1.1
COC(=O)c1ccc(/C=N/NC(=O)c2cc3ccccc3cc2O)cc1	20.6	14.8	0.6	-1.6	.	.
O=C(NC12CC3CC(CC(C3)C1)C2)c1cc(Cl)ccc1[N+](=O)[O-]	-2.1	25.3	0.3	1.6	.	.
Cc1ccc(-c2oc3ccccc3c(=O)c2OC(=O)CN2C(=O)c3ccccc3C2=O)cc1	-17.0	20.4	0.0	11.2*	-1.1	-5.5
SMILES	TEAD-YAP block	MITF inh	FBW7 activator	GPR151 activ	GPR151 conf act	GPR119 counter
CC(=O)N(C)c1nc(-c2ccccc2)ccc1C(=O)NCC1COc2ccccc2O1 (stereo not drawn)	-1.0	19.8	0.0	10.9*	0.3	-1.9
CCOC(=O)N(C)Cc1nc2ccccc2n1Cc1c(F)cccc1Cl	-4.1	17.3	0.4	-1.4	.	.
Cc1sc(NC(=O)CN(C2CCCC2)S(=O)(=O)c2ccccc2)c(C(N)=O)c1C	-0.1	-6.8	-0.1	0.4	.	.
Cn1nccc1Nc1nc(NC2CCN(Cc3ccccc3)CC2)c2ncn(CCN3CCCC3=O)c2n1	11.8	13.3	-0.1	1.0	.	.
O=[N+]([O-])c1ccc(CSC2=NCCN2S(=O)(=O)c2ccccc2)cc1	0.6	24.4	1.4	5.1*	0.6	-1.0
CCC(=O)N1c2ccc(S(=O)(=O)CCC(=O)Nc3cccc(CC)c3)cc2CC1C (stereo not drawn)	10.9	1.6	-0.4	0.1	.	.
NC(N)=NC(N)=Nc1cccc(Cl)c1	4.0	-4.1	-0.1	10.1*!	-0.7	-9.8
COc1ccc(S(=O)(=O)N2CCN(Cc3ccc([N+](=O)[O-])cc3)CC2)cc1	-0.1	2.9	-0.1	0.6	.	.
Cc1cc(Nc2ccc(Oc3ccccc3)cc2)nc(Nc2ccccn2)n1	-14.9	-11.5	-0.2	5.9*	0.1	-2.1
CC(C)c1nc(CNCc2c(C(=O)N3CCCN(C)CC3)nc3sccn23)cs1	-1.4	10.1	-0.1	6.9*	0.0	1.1
Cc1ccnc(SCc2nc3ccccn3c2Br)n1	-31.5	18.3	0.5	14.8*	-1.1	-14.2
CCOc1ccc(N(CC)C(=O)C(=O)Nc2ccc3nc4n(c(=O)c3c2)CCCCC4)cc1	8.4	11.9	1.1	11.0*	0.7	5.4
O=C(Nc1ccc2[nH]ncc2c1)[C@@H]1CCCN1C(=O)C(O)c1ccc(Cl)cc1 (stereo partly drawn)	-0.3	10.5	0.0	5.2*!	-0.3	5.5
O=C(OCc1nc2ccccc2s1)c1ccccc1	-0.6	-14.3	0.0	6.7*	-0.2	-7.6
CNS(=O)(=O)c1cccc(C(=O)OCC(=O)C(C)(C)C)c1	-2.8	-2.2	-0.1	7.1*	0.1	8.0
O=C(CCc1ccccc1)c1ccc2c(c1)OCCCO2	-61.8	0.2	0.1	0.7	.	.
O=C(NN=C1CCCCC1)C(O)(c1ccccc1)c1ccccc1	5.6	-1.2	-0.1	9.9*	3.0	14.1
CC(C)(C)C(=O)COC(=O)c1cccc(S(=O)(=O)N2CCCC2)c1	2.8	3.8	0.0	1.4	.	.
COc1ccc(-c2nc(C(=O)N3CCN(C)CC3)sc2-c2ccc(OC)cc2)cc1	.	7.2	0.1	6.7*!	2.1	5.6
CCCN(CCC)CCCN1C(=O)C2C(C(=O)Nc3ccc(F)c(Cl)c3)C3C=CC2(O3)C1C(=O)NC1CCCC(C)C1C (stereo not drawn)	2.2	-7.0	-0.2	-0.9	.	.
Cc1nc2cc(C(=O)N3CCCC(N4CCOCC4)C3)ccc2n1-c1ccccc1 (stereo not drawn)	-5.0	-10.4	0.2	10.9*	0.5	-6.4

Source: PubChem BioAssay (The Scripps Research Institute Molecular Screening Center)
